Rows were chosen to be rich in hits. Some 3.8% of all compounds tested hit in one or more screens of this group.
ATXN2 expr inh = inhibitors of ATXN2 expression; HEK-293 ATXN2-luciferase reporter, luminescence, 24 h; Potency, µM (series often up to 57 µM), usual class: inhibitors; actives 0.72% (n = 360,000); AID 1745845; further: nearly all actives have a fitted effect of over 55% in size
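ATXN2-luciferase reporter cells (luciferase flanked by upstream and downstream ATXN2 gene portions) were treated 24 h at 37 °C with compounds at up to 57 uM. SteadyGlo luminescence gave expression; GF-AFC fluorescence gave viability.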
TGFb inhibitor = blocks TGF-b signaling | AID 588855 | Potency, µM (doses to about 46.1 µM), actives largely listed as inhibitors | HepG2 CAGA-GFP TGF-b/SMAD3 reporter, GFP fluorescence, 18 h; TGF-beta stimulated, 500 pg/mL final | actives 1.2% (n = 410,000); further: nearly all actives have a fitted effect of over 65% in size
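Inhibition of TGF-beta-driven CAGA-GFP reporter expression in HEPG2 cells is measured by cellular GFP fluorescence after 18 h stimulation with 500 pg/mL recombinant TGF-beta in 1% FBS medium at 37 degrees C.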
Nrf2 inh = blocks Nrf2 signaling | actives 2.1% (n = 360,000) | A549 ARE-Fluc reporter, luciferase luminescence, 18-24 h | AID 504444 | Potency, µM (series often up to 46 µM), hits mostly inhibitors; further: nearly all actives have a fitted effect of over 60% in size
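Reporter: ARE-Fluc in A549. Exposure: 18-24 h, 37 °C, 5% CO2, 5% FBS OPTI-MEM. Readouts: fluorescent cytotoxicity (CellTiter-Fluor), then luminescent Nrf2 signal after BugLite.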
HepG2 viability = kills HepG2 cells in TGF-b inhibitor counter-screen; actives 0.76% (n = 410,000); AID 588856; HepG2 CAGA-GFP viability, ATP luminescence, 18 h; Potency, µM (titrated, usually from 46.1 µM), usual class: cytotoxic
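HepG2 CAGA-GFP cells (1000/well, DMEM with 1% FBS) received compound, then TGF-beta at 500 pg/mL final, and were incubated 18 hours at 37 degrees C. Viability was read by CellTiter-Glo luminescence. Media-only wells were set as complete cell-killing and DMSO as no toxicity.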
A549 tox = A549 cytotoxicity, counter-screen for Nrf2 inhibitors; AID 504648; A549 ARE-Fluc cells, CellTiter-Fluor viability, 18-24 h; actives 0.16% (n = 390,000); Potency, µM (top dose mostly 46 µM), most hits filed as inhibitors
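Cytotoxicity counterscreen: CellTiter-Fluor fluorescence was measured in A549 ARE_Fluc cells after 18-24 h of compound exposure in a concentration series. The subsequent BugLite luminescent read reports ARE-luciferase activity.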
S2 tox = viability counter-screen for ATXN expression inhibitors; Potency, µM (top dose mostly 56.7 µM), actives largely listed as cytotoxic; S2 cells (HEK-293 line with an ATXN2-luciferase reporter) viability, CellTiter-Fluor protease fluorescence, 24 h; actives 0.49% (n = 400,000); further: nearly all actives have a fitted effect of over 40% in size
Numbers stand for hits; [ ] = remark or other dose. The call rests on the fitted dose curve; in most records, active means well fitted curve in the direction sought with a large enough effect; inconclusive means small, poorly fitted or top-dose-only effect, or another doubt; inactive means no such curve, though single readings can be large; an effect the other way counts as inactive or inconclusive.

Results for Cc1ccc(N(CC(=O)NCCc2ccc(F)cc2)S(=O)(=O)c2ccc(Cl)c([N+](=O)[O-])c2)c(C)c1 ?
ATXN2 expr inh: inconclusive; TGFb inhibitor: inconclusive; Nrf2 inh: inactive; HepG2 viability: 11µM; A549 tox: inactive; S2 tox: inconclusive

How did CCN(c1ccccc1)S(=O)(=O)c1ccc(C(=O)N(CCCN(C)C)c2nc3cc4c(cc3s2)OCO4)cc1 do in these assays?
ATXN2 expr inh: inconclusive; TGFb inhibitor: 22µM; Nrf2 inh: inactive; HepG2 viability: inactive; A549 tox: inactive; S2 tox: inactive

How did COc1ccc(-c2cc(=Nc3ccc(C)cc3)c3ccccc3o2)cc1 do in these assays?
ATXN2 expr inh: inconclusive; TGFb inhibitor: inactive; Nrf2 inh: inconclusive; HepG2 viability: inactive; A549 tox: inactive; S2 tox: inconclusive

Results for CC(=O)N1CCc2c(sc3nc(SCC(C)C)n(-c4ccc(C)c(Cl)c4)c(=O)c23)C1 ?
ATXN2 expr inh: inconclusive; TGFb inhibitor: inconclusive; Nrf2 inh: inactive[9.27 µM]; HepG2 viability: 11µM; A549 tox: inactive

Results for COc1ccc(-c2oc3ncnc(NCCCN(C)C)c3c2-c2ccc(OC)cc2)cc1 ?
ATXN2 expr inh: inconclusive; TGFb inhibitor: inconclusive; Nrf2 inh: inconclusive; HepG2 viability: inactive; A549 tox: inactive; S2 tox: inconclusive

Results for CC(C)C[C@H]1CN=C(Nc2ccccc2)N1CCCC1CCCCC1 ?
ATXN2 expr inh: 25µM; TGFb inhibitor: inactive; Nrf2 inh: inconclusive; HepG2 viability: inactive; A549 tox: inactive

What do the screens show for `CC(=O)c1c(C)[nH]c(C(=O)OCC(=O)Nc2cccnc2Cl)c1C`?
ATXN2 expr inh: inactive; TGFb inhibitor: inactive; Nrf2 inh: 26µM; HepG2 viability: inactive; A549 tox: inactive; S2 tox: inactive

Results for Cc1ccc(CN(C)C(=O)C2CCN(C(=O)Nc3ccccc3)CC2)o1 ?
ATXN2 expr inh: inactive; TGFb inhibitor: inactive; Nrf2 inh: inactive; HepG2 viability: inactive; A549 tox: inactive; S2 tox: inactive

How did CCc1ccc(/C=C2\SC(=S)N(CCCC(=O)Nc3cc(C)on3)C2=O)cc1 do in these assays?
TGFb inhibitor: inactive; HepG2 viability: inactive; S2 tox: inconclusive

How did O=C(Cn1cc(S(=O)(=O)Cc2ccccc2F)c2ccccc21)Nc1ccc(F)c(Cl)c1 do in these assays?
TGFb inhibitor: inconclusive; Nrf2 inh: inconclusive; HepG2 viability: inactive; A549 tox: inconclusive

How did O=C(CCCN1C(=O)/C(=C/c2ccccc2Cl)SC1=S)NNC(=O)c1ccccc1Cl do in these assays?
ATXN2 expr inh: inconclusive; TGFb inhibitor: inactive; Nrf2 inh: 18µM; HepG2 viability: inactive; A549 tox: inactive; S2 tox: inactive

Results for COc1ccc(S(=O)(=O)NC(=O)C2(C)CCN2C(=O)C(C)(C)c2ccccc2)cc1 (stereo unspecified) ?
ATXN2 expr inh: inactive; TGFb inhibitor: inactive; HepG2 viability: inactive; S2 tox: inactive

What do the screens show for `Cc1cc(C)cc(NC(=O)/C=C/c2ccc([N+](=O)[O-])s2)c1`?
ATXN2 expr inh: inconclusive; TGFb inhibitor: inactive; Nrf2 inh: inactive; HepG2 viability: inactive; A549 tox: inactive; S2 tox: inactive

How did Cc1ccc(NC(=O)CN2C(=O)COc3ccc(S(=O)(=O)NC4CCCC4)cc32)cc1N(C)C do in these assays?
ATXN2 expr inh: inactive; TGFb inhibitor: inactive; Nrf2 inh: inactive; HepG2 viability: inactive; A549 tox: inactive; S2 tox: inconclusive

What do the screens show for `CCc1ccc(-n2c(=O)c3c4c(sc3n(CC(=O)N3CCC(C)CC3)c2=O)CCC4)cc1`?
ATXN2 expr inh: inactive; TGFb inhibitor: inactive; Nrf2 inh: inactive; HepG2 viability: inactive; A549 tox: inactive; S2 tox: inactive

What do the screens show for `COc1ccccc1OCCn1c(C(C)Oc2ccccc2)nc2ccccc21` (stereo unspecified)?
ATXN2 expr inh: inactive; TGFb inhibitor: 11µM; Nrf2 inh: inconclusive; HepG2 viability: inactive; A549 tox: inconclusive; S2 tox: inactive

What do the screens show for `CCc1cccc(C)c1NC(=O)c1cnn(-c2ccc(OC)cc2)c1C1CCN(C(=O)OC(C)(C)C)CC1`?
TGFb inhibitor: inconclusive; Nrf2 inh: 23µM; HepG2 viability: inactive; A549 tox: inactive

What do the screens show for `CCCc1nnc(NC(=O)CCC(=O)N2CCN(Cc3ccc(Cl)cc3)CC2)s1`?
ATXN2 expr inh: inactive; TGFb inhibitor: inactive; Nrf2 inh: 15µM; HepG2 viability: inactive; A549 tox: inactive; S2 tox: inactive

How did CC(C)C[C@@H](C(=O)NC1CCN(Cc2ccccc2)CC1)N1C(=O)N2CCc3c([nH]c4ccccc34)[C@@]2(C)C1=O do in these assays?
ATXN2 expr inh: inconclusive; TGFb inhibitor: inconclusive; Nrf2 inh: inactive; HepG2 viability: 13µM; A549 tox: inactive; S2 tox: 25µM

What do the screens show for `Cn1cnc(C(=O)NCc2ccc(CNC(=O)OC(C)(C)C)cc2)c1C(=O)NCc1ccc(CNC(=O)OC(C)(C)C)cc1`?
ATXN2 expr inh: inactive; TGFb inhibitor: inconclusive; Nrf2 inh: 18µM; HepG2 viability: inactive; A549 tox: inactive; S2 tox: inconclusive

How did Fc1ccc(Nc2nc(N3CCOCC3)c3ccccc3n2)cc1 do in these assays?
ATXN2 expr inh: inactive; TGFb inhibitor: inconclusive; Nrf2 inh: inactive; HepG2 viability: inactive; A549 tox: inactive; S2 tox: inactive

What do the screens show for `CCOC(=O)c1cocc1C(=O)O`?
ATXN2 expr inh: inactive; TGFb inhibitor: inconclusive; Nrf2 inh: inactive; HepG2 viability: 1.6µM; A549 tox: inactive; S2 tox: inactive

What do the screens show for `C[C@](Cc1c[nH]c2ccccc12)(NC(=O)OC1C2CC3CC(C2)CC1C3)C(=O)NC[C@H](NC(=O)CCC(=O)O)c1ccccc1` (stereo partly specified)?
ATXN2 expr inh: inactive

How did O=C(COc1ccc(Cl)cc1Cl)N/N=C/c1ccc[nH]1 do in these assays?
TGFb inhibitor: inactive; Nrf2 inh: 9.2µM; HepG2 viability: inactive; A549 tox: inconclusive; S2 tox: inactive

What do the screens show for `O=C1C(Cc2ccccc2)Nc2ncnc(N3CCN(c4ccccc4)CC3)c2N1Cc1ccc(Cl)cc1` (stereo unspecified)?
ATXN2 expr inh: inactive; TGFb inhibitor: inactive; Nrf2 inh: inactive; HepG2 viability: inactive; A549 tox: inactive; S2 tox: inactive

Results for CCC(CN)CC(C)CCNCC(O)CNCC(C)CC(CC)CN (stereo unspecified) ?
S2 tox: inactive

How did CC(=O)c1c(C)[nH]c(C(=O)OCC(=O)Nc2ccc3c(c2)OCCO3)c1C do in these assays?
ATXN2 expr inh: inactive; TGFb inhibitor: inactive; Nrf2 inh: 16µM; HepG2 viability: inactive; A549 tox: inactive; S2 tox: inactive

Results for CCN1C(=NCc2cccc(Cl)c2)N[C@@H](c2cccc(C(F)(F)F)c2)C(C(=O)OC)=C1C ?
TGFb inhibitor: 14.1µM; HepG2 viability: inactive

What do the screens show for `CC(C)Oc1ccc(C(CCNCc2ccc(O)cc2)c2ccccc2)cc1` (stereo unspecified)?
ATXN2 expr inh: inconclusive; TGFb inhibitor: 14µM; Nrf2 inh: inactive; HepG2 viability: inactive; A549 tox: inactive

How did CCOC(=O)c1c(C)[nH]c(C(=O)OCC(=O)Nc2cc(Cl)ccc2OC)c1C do in these assays?
ATXN2 expr inh: inactive; TGFb inhibitor: inconclusive; Nrf2 inh: inactive; HepG2 viability: inactive; A549 tox: inactive; S2 tox: inactive

Screening data from PubChem.
